# Reference: PubChem BioAssay (NCI)
# About 83,000 compounds went through this panel and 20% of them were active in at least one assay; those are over-represented in the sample as a whole.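 Cells were grown in 96-well plates and exposed to the test compound at a single concentration for 48 hours; results are reported as percent growth, with values below 10 considered active.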 A number with no mark means an inactive call. The source made the active and inactive calls.
# Assays:
# Assay in all cases: NCI-60 one-dose screen, 48 h (100 = growth as untreated, 0 = no growth, -100 = all killed)
# Conditions in all cases: 10 µM unless noted
# NCI-H23 lung = test system: NCI-H23 lung
# NCI-H226 lung = test system: NCI-H226 lung
# NCI-H322M lung = test system: NCI-H322M lung
# HOP-62 NSCLC = test system: HOP-62 NSCLC
# NCI-H460 lung = test system: NCI-H460 lung
# NCI-H522 lung = test system: NCI-H522 lung
# A549/ATCC NSCLC = test system: A549/ATCC NSCLC
# 786-0 renal = test system: 786-0 renal
# COLO 205 colon = test system: COLO 205 colon
# DU-145 prostate = test system: DU-145 prostate
# K-562 leukemia = test system: K-562 leukemia
# MALME-3M melanoma = test system: MALME-3M melanoma
# MDA-MB-231 breast = test system: MDA-MB-231 breast
# RXF 393 renal = test system: RXF 393 renal
# SF-268 CNS = test system: SF-268 CNS
# SF-295 CNS = test system: SF-295 CNS
# SF-539 CNS = test system: SF-539 CNS
# UACC-257 melanoma = test system: UACC-257 melanoma
# M14 melanoma = test system: M14 melanoma
Structure (SMILES),growth (NCI-H23 lung),growth (NCI-H226 lung),growth (NCI-H322M lung) [%],growth (HOP-62 NSCLC),growth (NCI-H460 lung),growth (NCI-H522 lung),growth (A549/ATCC NSCLC) [%],growth (786-0 renal),growth (COLO 205 colon),growth (DU-145 prostate),growth (K-562 leukemia) [%],growth (MALME-3M melanoma),growth (MDA-MB-231 breast),growth (RXF 393 renal),growth (SF-268 CNS) [%],growth (SF-295 CNS),growth (SF-539 CNS),growth (UACC-257 melanoma) [%],growth (M14 melanoma)
CCN(CC)CCNC(=O)C(F)(F)C(F)(F)C(F)(F)F,114%,93.7%,114,95.6%,111%,110%,104,87.2%,102%,115%,109,124%,104%,98%,103,101%,90.7%,111,97.7%
COc1ccc2nc(-c3ccc(-c4noc(-c5ccc(Cl)cc5)n4)cc3)[nH]c2c1,63.7%,93.4%,67.5,97.4%,79.1%,88.6%,72.8,98.5%,67.8%,48%,45.1,37.1%,75.6%,103%,63.4,87.5%,77.2%,74.5,42.9%
COc1cc(NC(=O)CSc2nc3ccc(Cl)cc3c(=O)n2-c2ccccc2)cc(OC)c1OC,102%,91.2%,99.8,85.5%,98.2%,84.8%,89,92.1%,116%,102%,–,88%,77.8%,95%,90.9,87.5%,93.9%,102,94%
COc1ccc(-c2cnnn2-c2nonc2-n2cccc2)cc1,3.55% (active),23.6%,49.6,27.2%,7.52% (active),-4.72% (active),26,36.6%,-43.1% (active),9.22% (active),–,47.8%,33.5%,-18.3% (active),35.1,-17.2% (active),-13.9% (active),65.6,-2.06% (active)
O=C1OCC2=C1C(c1ccccc1)c1cc3c(cc1N2CCO)OCO3 (stereo not drawn),42.5%,49%,85.8,40.3%,-3.16% (active),-23.7% (active),58.7,32.1%,-8.27% (active),69.4%,–,50%,52.2%,24.8%,49,-12.8% (active),-0.802% (active),58.3,3.99% (active)
Clc1cc2nc(-c3ccccc3)c(-c3ccccc3)nc2cc1Cl,79.6%,89.7%,106,89.9%,94.8%,86.1%,100,103%,115%,103%,–,85.8%,88%,110%,105,98.7%,97.3%,111,85.9%
COc1cc(NC(=O)CSc2nc3ccc(Cl)cc3c(=O)n2Cc2ccccc2)cc(OC)c1OC,76.8%,46.4%,82.3,91.3%,64.7%,57.7%,67.3,58.5%,83.2%,72%,–,61.2%,44.6%,30.7%,59.3,84.1%,-6.78% (active),70,73.4%
C=C(C)[C@@H]1CC[C@]2(C(=O)NS(=O)(=O)c3ccccc3)CC[C@]3(C)[C@H](CC[C@@H]4[C@@]5(C)CC[C@H](OC(=O)NS(=O)(=O)c6ccccc6)C(C)(C)[C@@H]5CC[C@]43C)[C@@H]12,-9.55% (active),30.9%,34.1,-13.4% (active),-53.8% (active),16.7%,18.3,-43.5% (active),31.8%,43.3%,–,11.3%,39.7%,-25.9% (active),41.4,1.73% (active),-34.3% (active),27.8,12.8%
O=C(CC(=O)C(F)(F)C(F)(F)C(F)(F)F)c1cc2ccccc2o1,101%,99.8%,106,97.5%,110%,108%,96.1,98.4%,114%,114%,–,102%,100%,116%,111,99.2%,94.1%,100,106%
C=C(c1ccc(C(=O)NCCCn2ccnc2)cc1)c1cc2c(cc1C)C(C)(C)CCC2(C)C,44%,72.3%,42.8,18%,13.9%,10.2%,40.3,-17% (active),10.3%,34%,–,-1.54% (active),28.7%,35.8%,38.5,-29.6% (active),2.41% (active),99.2,-76.4% (active)
CC(=O)Nc1ccc(/C=N/N2CCCCCC2)cc1,103%,92%,101,95.2%,106%,103%,94.3,90.9%,110%,102%,–,99.7%,74.7%,105%,99.4,94.3%,83.6%,114,106%
CC(C)(C)c1ccc(C(=O)Nc2sc3cc(O)ccc3c2C(N)=O)cc1,88.3%,101%,86.2,106%,51.2%,64.9%,82.5,70.3%,57.2%,69.7%,–,94%,76%,70.6%,92.4,63.5%,53.9%,95.2,22.1%
COc1ccc2c(c1)OC1=C(C(=O)OC1)C2c1cc(OC)c2c(c1)OCCO2 (stereo not drawn),16.2%,-13.6% (active),44.3,24.1%,6.93% (active),-10.7% (active),18,21.4%,-69.6% (active),-13.7% (active),–,62.9%,25%,37.7%,29.5,7.02% (active),3.93% (active),61,4.69% (active)
CC(C)(C)c1nn(-c2ccccc2)c2c1C(=O)CSC(c1ccccc1Cl)N2 (stereo not drawn),38.3%,36.4%,35.1,27.6%,22.4%,11.7%,39.8,25.7%,2.17% (active),26.7%,–,53.5%,66%,-10.4% (active),50.4,-13.4% (active),15.7%,77.4,11.2%
COc1cccc(-c2nc3sccn3c2-c2ccnc(NCCN3CCCNS3(=O)=O)n2)c1,99.4%,81.4%,95.6,123%,68.8%,92.2%,99.2,77.5%,51.5%,79.2%,–,24.2%,83.3%,76.7%,94.7,106%,111%,65.4,18%
CCOC(=O)C1=C(C)NC(=S)NC1c1ccccc1 (stereo not drawn),108%,91.6%,108,101%,104%,91.6%,109,101%,120%,109%,–,101%,-95.7% (active),117%,91.7,103%,97.2%,101,107%
CCCCCCCCCCCCNC(=O)N[C@H](C(=O)N[C@H]1/C=C/OCCNC(=O)/C=C/[C@H](C(C)C)NC1=O)C(C)C,60.4%,-3.01% (active),97.1,76.7%,82.6%,47.6%,94.7,99.8%,103%,66.9%,–,71%,81.2%,83.6%,46.2,95.2%,54.6%,93.1,87.2%
